Assay outcomes: PubChem BioAssay, Sanford-Burnham Center for Chemical Genomics
Hits are enriched below; roughly 2.5% of the tested compounds scored in any of these assays.
hiPSC survival: enhancers of human iPSC single-cell survival | hiPSC single-cell survival, ATPlite luminescence; 100% = ROCK inhibitor wells, 0% = DMSO | survival enhancement, % at 20 µM | 360,000 compounds, 0.044% hits | AID 602274; in the data active = survival enhancement above about 18%;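 note: cells exposed to compounds for 16 hours before the ATP read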
SKN-1 inh: C. elegans SKN-1 inhibition; C. elegans VP596 Pgst-4::GFP/RFP ratio, acrylamide-induced, 24 h; inhibition, % at 21.8 µM; 360,000 compounds, 0.49% hits; AID 624304;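 active = interference check ratio from 0.5 to 1.5 plus GFP to RFP signal ratio inhibition reaching or exceeding a fixed threshold, cut at about 30% in these data, passing the limit was not always enough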
CRFR2-BP antag: CRF-BP/CRF-R2 complex antagonism. 350,000 compounds, 0.59% hits. HEK293 CRF-R2/CRF-BP, CRF-induced calcium fluorescence. inhibition, % at 11.8 µM. AID 588475;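 active = inhibition of the ligand-induced calcium signal above about 50% at the single tested concentration, limit read from the data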
TAG inh: triacylglycerol accumulation inhibition; inhibition, % at 12.5 µM; 230,000 compounds, 0.66% hits; H9c2 cells, Nile Red lipid (TAG) fluorescence; cells loaded with 200 µM oleic acid;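 active = pattern-corrected inhibition of lipid staining of at least 50% with the nuclear-stain viability signal not falling by more than 50%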
CRFR2-BP ag: CRF-BP/CRF-R2 complex agonism; HEK293 CRF-R2/CRF-BP, calcium dye fluorescence (FLIPR); percent of saturating CRF peptide response; activation, % at 13.2 µM; 350,000 compounds, 0.46% hits; AID 588473;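 active = activation of at least 50%, plus an integration ratio under a set limit after plate pattern correction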
Cardio protect: myocardial damage modulation in H9c2 cells; 360,000 compounds, 0.63% hits; H9c2 cardiomyocytes, H2O2 injury protection, ATPLite, 2 h; protection from H2O2 cell death, % at 20 µM;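 active = compounds giving at least 50% protection of heart cells from peroxide-induced death in the single-dose screen, raw or plate-pattern-corrected value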
Numbers stand for hits; . = inactive; / = no result given.

SMILES	hiPSC survival	SKN-1 inh	CRFR2-BP antag	TAG inh	CRFR2-BP ag	Cardio protect
CCOc1ccc(C(C(=O)NCC2CCCO2)N(Cc2cccs2)C(=O)c2snc(C(N)=O)c2N)cc1 (stereo not drawn)	.	.	.	/	.	68
Clc1ccc(OCCn2cnc(Cl)c2Cl)cc1	.	.	.	.	.	.
Nc1ccc2c3c(cccc13)-c1ccccc1-2	.	.	.	.	197	.
COc1cc(/C=C2\SC(=S)N(NS(=O)(=O)c3ccccc3)C2=O)ccc1O	.	.	.	.	.	.
Cc1c(NS(=O)(=O)c2ccc3c(c2)n(C)c(=O)n3C)c(=O)n(-c2ccccc2)n1C	.	.	.	.	.	.
CC1(C)CC(=O)C(=Cc2cn(-c3ccccc3)nc2-c2ccc(Cl)cc2)C(=O)C1	.	.	.	/	58	.
O=c1[nH]c(C2CCCN(S(=O)(=O)c3ccccc3)C2)nc2c1nnn2Cc1ccccc1 (stereo not drawn)	.	.	.	/	.	.
O=C(N/N=C\c1c(O)ccc2ccccc12)c1ccc(S(=O)(=O)N2CCCCC2)cc1	.	.	.	/	203	.
COc1cc(/C=C2\SC(=S)N(NC(=O)c3cccc(O)c3)C2=O)ccc1O	.	.	.	/	64.4	.
CCOc1ccc(C2/C(=C(\O)c3ccc4c(c3)OCCO4)C(=O)C(=O)N2CCN2CCOCC2)cc1OC (stereo not drawn)	.	.	.	.	.	.
COc1ccc(/C=C2\CC/C(=C\c3ccc(OC)c(OC)c3)C2=O)cc1OC	.	.	.	/	.	.
CCOc1ccc(Cl)cc1-c1cc(C(=O)NCC2CCCCC2)[nH]n1	.	.	/	.	/	.
O=C(NC(=S)NCC1CCCO1)C(c1ccccc1)c1ccccc1 (stereo not drawn)	.	.	55	.	.	.
CC(C)(C)c1ccc(C(=O)N/N=C/c2ccccn2)cc1	.	.	.	/	.	.
O=C(Nc1nnc(S(=O)(=O)N2CCCC2)s1)c1cccc([N+](=O)[O-])c1	.	.	.	/	.	.
Clc1ccc(-c2nc(-c3ccncc3)no2)c(Cl)c1	.	36.5	.	.	.	.
CN(Cc1ccc(Cl)c(Cl)c1)C(=O)C1CSC2(C)CCC(=O)N12 (stereo not drawn)	.	.	.	.	.	.
CCCNC(=O)c1ccc2c(=O)c(O)c(-c3ccsc3)[nH]c2c1	.	.	.	.	.	51
Cc1sc2nc(COC(=O)c3ccc(O)cc3)[nH]c(=O)c2c1C	.	.	.	.	.	.
CC1CCN(Cc2nc3c(c(=O)n(C)c(=O)n3C)n2CCCc2ccccc2)CC1	.	.	.	.	.	56
O=C(Nc1ccccc1C(=O)Nc1nnc(C(F)(F)F)s1)c1ccccc1Cl	.	.	50.2	.	.	.
Cc1ccc(NC(=O)c2ccccc2NS(=O)(=O)c2ccc(Cl)s2)cc1S(=O)(=O)N1CCOCC1	.	.	87.3	/	.	.
COc1ccc(CCNC(=O)C(=O)NCC2CCCN2S(=O)(=O)c2ccccc2)cc1OC (stereo not drawn)	.	.	.	.	.	74
COc1ccc(C(=O)c2oc3ccc(OC)cc3c2N)cc1	.	44	.	.	.	.
Nc1nnnn1/N=C/c1cc(Cl)cc(Cl)c1O	.	.	.	.	138	.
SMILES	hiPSC survival	SKN-1 inh	CRFR2-BP antag	TAG inh	CRFR2-BP ag	Cardio protect
CCOc1ccc(NS(=O)(=O)c2ccc(C(=O)NCC3(N4CCCCC4)CCCCC3)cc2)cc1	.	.	.	.	62	.
O=C(CCl)N=c1sccn1Cc1cccc2ccccc12	.	.	.	62	.	.
O=C(Nc1ccccc1N1CCCCC1)C1CCN(C(=O)c2ccc(Cl)cc2)CC1	.	.	100	.	.	.
Cc1ccc(NS(=O)(=O)c2ccc(C(=O)NNC(=O)c3ccccc3O)cc2)cc1	.	.	.	.	.	63.6
Oc1cc2ccccc2cc1-c1n[nH]c(=S)o1	.	.	61	.	.	.
Nc1nc(-c2ccc3c(c2)NC(=O)CO3)cs1	.	.	.	/	.	.
O=C(Nc1ccc(Cl)cc1Cl)C1=Cc2ccccc2OC1	.	36.5	.	.	.	.
CCc1c(C)nc2[nH]ncn2c1=O	.	.	.	.	.	.
CN(C)c1ccc(/C=C(/C(=O)c2ccc(Cl)cc2Cl)n2cncn2)cc1	.	.	.	/	71	.
Nc1nccc(SCc2ccccc2)n1	.	.	.	.	.	.
CCOC(=O)C1=CCN(S(=O)(=O)c2ccccc2)C1c1ccc(Cl)cc1 (stereo not drawn)	.	.	/	/	/	.
Cc1ccc(Cn2c(SCC(=O)NCC3CCCO3)nc3ccsc3c2=O)cc1 (stereo not drawn)	.	.	54.1	.	.	.
COc1cc(/C=C2\SC(=S)N(NS(=O)(=O)c3ccc(C)cc3)C2=O)cc(OC)c1OC	.	.	55.4	.	.	.
Cc1cccc(C(=O)N2CCc3ccccc3C2)c1[N+](=O)[O-]	.	.	85	/	.	.
Cc1ccccc1-c1csc(C(C)(O)c2ccc(F)c(F)c2)n1 (stereo not drawn)	.	.	/	.	/	.
O=C(c1cc(-c2cccnc2)nc2ccc(Br)cc12)N1CCN(c2ncccn2)CC1	.	.	.	.	.	59
CCOc1ccccc1Oc1coc2cc(OCC(=O)O)ccc2c1=O	.	.	.	.	.	.
O=C(N/N=C/c1ccc(O)cc1O)NC12CC3CC(CC(C3)C1)C2	.	.	.	/	.	51.8
O=C(Nc1cccc(F)c1)N1CCc2nc(NCc3cccc(Oc4ccccc4)c3)ncc2C1	.	.	/	.	/	.
COc1cc(C[C@@H](C)[C@@H](C)Cc2ccc(O)c(OC)c2)ccc1O	.	.	.	.	.	.
COc1ccc(C(C)(O)c2nc(-c3cccc(C(F)(F)F)c3)cs2)cc1 (stereo not drawn)	.	.	/	.	/	.
COCCn1c(SCc2nnc(-c3ccccc3)o2)nc2sc3c(c2c1=O)CCC3	.	.	55	.	.	.
COc1ccc(OC)c(NC(=O)C2(C)CCN2C(=O)C(C)(C)c2ccccc2)c1 (stereo not drawn)	.	.	/	.	/	.
COc1cc(/C=C/C(=O)OCC(=O)Nc2ccc3[nH]c(=O)[nH]c3c2)ccc1OC(F)F	.	.	.	.	.	.
Cc1ccc(NC(=S)NNc2ncc(C(F)(F)F)cc2Cl)cc1	.	.	.	/	.	.
O=C(/C=C/[C@H]1O[C@@H](n2cnc3c(NC(=O)c4ccccc4)ncnc32)[C@H](O)[C@@H]1O)N[C@@H](CO)Cc1c[nH]c2ccccc12	.	.	/	/	/	.
Cc1cc2nc(-c3ccccc3)c(Cc3cccc(Cl)c3)n2c(C)c1Br	.	.	/	/	/	/
O=C(Nc1cc(-c2ccccc2)sc1C(=O)O)c1cccc(F)c1	.	.	72.8	/	.	.
